Assay outcomes from PubChem.
A selection: hits, their analogues and other compounds. The true share with any hit is near 2.5%.
D2 ag-1: agonists of human D2 dopamine receptor (beta-arrestin); DiscoveRx PathHunter D2 beta-arrestin, luminescence, 90 min; 100% = 57 uM dopamine signal; AID 624465; actives 0.084% (n = 360,000); activation, % (test concentration not listed); in the data active means activation above about 40%; inconclusive means between about 15% and that limit
Target sequence (P14416 whole entry, looked up): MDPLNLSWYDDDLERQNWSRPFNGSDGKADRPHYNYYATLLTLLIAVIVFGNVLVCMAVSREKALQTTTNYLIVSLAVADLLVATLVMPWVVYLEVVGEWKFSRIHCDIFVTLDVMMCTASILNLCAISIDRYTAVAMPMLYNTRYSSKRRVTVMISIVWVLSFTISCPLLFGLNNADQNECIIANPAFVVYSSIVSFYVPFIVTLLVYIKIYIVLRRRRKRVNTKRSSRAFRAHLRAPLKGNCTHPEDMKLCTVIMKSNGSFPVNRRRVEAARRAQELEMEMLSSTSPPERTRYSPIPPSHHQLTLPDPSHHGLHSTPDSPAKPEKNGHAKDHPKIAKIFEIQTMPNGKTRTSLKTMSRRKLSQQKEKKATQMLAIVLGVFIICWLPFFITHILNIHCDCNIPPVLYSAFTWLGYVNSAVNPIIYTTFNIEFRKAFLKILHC
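DiscoveRx PathHunter D2 beta-arrestin cells (2,100/well) attached overnight, then compound-stimulated 90 min at 37 C in HBSS/10 mM HEPES/0.1% Tween-20 buffer; beta-galactosidase complementation read by luminescence after 1 h at ambient temperature. Dopamine 57 uM final (EC100) as control.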
D2 antagonist: D2 dopamine receptor (human) antagonism | P14416 | HEK293 TREx D2 cells, calcium flux, dopamine EC80 | inhibition, % at 10 µM | actives 2% (n = 340,000); in the data active means inhibition above about 30%; inactive means below that, where a call was filed
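Overnight-induced (tetracycline, 30 C) HEK293 T-REx cells carrying force-coupled D2 receive a no-wash calcium dye, then compound, then EC80 dopamine at 180 s; signals are read kinetically throughout.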
Apoferritin bind: binds horse apoferritin like a general anesthetic. P02791. apoferritin/1-aminoanthracene competitive binding, fluorescence. Potency, µM (top dose mostly 77.5 µM), hits mostly inhibitors. actives 0.074% (n = 350,000). AID 485281; active means well fitted inhibition curve with a large enough effect; inconclusive means small, poorly fitted or top-dose-only effect; inactive means no such curve, though single readings can be large or run the other way; further: nearly all actives have a fitted effect of over 20% in size
Target sequence (P02791 2-175 limits assumed): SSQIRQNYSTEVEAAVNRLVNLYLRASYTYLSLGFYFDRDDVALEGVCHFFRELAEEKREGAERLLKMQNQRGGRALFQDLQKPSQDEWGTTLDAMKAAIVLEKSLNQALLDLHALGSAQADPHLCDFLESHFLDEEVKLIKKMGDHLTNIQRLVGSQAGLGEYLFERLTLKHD
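Horse-spleen apoferritin (10 uM) in 50% saturated 1-aminoanthracene in PBS was incubated 10 min at room temperature with compound. Fluorescence (ex 380, em 535 nm) was normalized to free and bound 1-AMA, with concentration-response fitted by a four-parameter Hill equation.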
D2 ag-2: agonists of human D2 dopamine receptor; HEK293 T-REx D2 cells, calcium flux agonist mode; actives 0.53% (n = 340,000); activation, % at 2 µM;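 active means activation over 3 SD above normal in the single-dose calcium agonist read, cut at about 30% in these data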
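Tetracycline-induced HEK293 T-REx cells with force-coupled D2 receptor, plated overnight at 30 C, loaded with no-wash calcium dye. After a 10 s baseline, compound was pin-added and calcium flux read kinetically for 180 s; calcium rises flagged agonists.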
D2 PAM-1: positively modulates the human D2 dopamine receptor allosterically. P14416. HEK293 T-REx D2, calcium flux, EC20 dopamine potentiation. potentiation, % at 10 µM. actives 0.34% (n = 340,000). AID 485347;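 active means potentiation over 3 SD above the plate norm, cut at about 30% in these data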
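Potentiation of an EC20 dopamine calcium response measured kinetically over 180 s, after a preceding 180 s compound-only read flagging agonists. Cells: inducible Hek293 Trex D2 line, 4000/well, cultured overnight at 30 C before dye loading.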
D2 PAM-2: potentiates the human D2 dopamine receptor allosterically. P14416. actives 0.23% (n = 360,000). AID 624464. DiscoveRx D2 beta-arrestin cells, luminescence, 90 min; 100% = 57 uM dopamine signal. potentiation, % (concentration not given with the values); in the data active means potentiation above about 50%; inconclusive means mostly about 30% to 49%
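PathHunter beta-arrestin assay in DiscoveRx D2 cells. Compounds were added with an EC20 of dopamine (50 nM final) for 90 min at 37 deg C. Luminescence was read 1 h after detection reagent, with 57 uM dopamine as the EC100 control.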
Hits are given with their value; i = inactive; ? = inconclusive; nt = no result given.

SMILES	D2 ag-1	D2 antagonist	Apoferritin bind	D2 ag-2	D2 PAM-1	D2 PAM-2
COc1ccc([N+](=O)[O-])cc1NC(=O)Nc1ccccc1	i	37	i	i	i	i
CCCCC1(C)OC(=O)C(=Cc2ccc(-c3ccc(Cl)c(C(=O)O)c3)o2)C(=O)O1 (configuration not stated)	i	42	i	i	i	i
Cc1ccc(Nc2ccccc2)cc1	i	40	?	i	i	i
S=C(Nc1ccccc1Cl)N1CCC(c2ccccc2)C1 (configuration not stated)	i	i	i	i	i	i
c1ccc(Cn2nnnc2C(c2cccs2)N2CCOCC2)cc1 (configuration not stated)	i	i	i	i	i	i
O=C(/C=C/c1ccccc1)N/C(=C/c1ccccc1)C(=O)NCCO	i	i	i	i	i	i
O=C(CCn1cnnn1)Nc1ccc(F)cc1	i	32	i	i	i	i
OCC1(CC2CCCCO2)CCN(C/C=C/c2ccccc2)CC1 (configuration not stated)	i	i	i	i	i	i
CCCn1c(SCC(=O)c2cc(C)n(C3CC3)c2C)n[nH]c1=O	i	i	nt	i	i	i
O=C1OC(/C=C/c2ccccc2)=NC/1=C\c1cccnc1	i	i	i	i	i	i
Nc1nc2ccc(C(=O)N3CCCCC3)cc2s1	i	51	i	i	i	i
COc1ccc(CN2CCN(C(=O)c3ccco3)CC2)c(OC)c1OC	46	nt	nt	nt	nt	60
CC(=O)c1ccccc1OCCCN1CCCCC1	i	i	i	i	i	i
CCOC(=O)CC(=O)CSc1nc2c(sc(=S)n2-c2ccc(OCC)cc2)c(=O)[nH]1	i	i	i	i	i	i
CC(C)(C)N1CSC(=S)N(Cc2ccccc2)C1	i	i	i	i	i	i
CCNC(=O)c1ccccc1NC(=O)c1cccc(S(=O)(=O)N2CCC(C)CC2)c1	i	nt	i	nt	i	i
Cc1cccc(C(=O)NCCC(=O)N2CCc3ccccc3C2)c1	i	32	nt	i	i	i
O=C(Nc1nncs1)c1ccc(Br)c(S(=O)(=O)N2CCCC2)c1	i	56	i	i	i	i
COc1cc(NC(=O)C2CCC(CNc3c(N4CCC(C)CC4)c(=O)c3=O)CC2)cc(OC)c1 (configuration not stated)	i	i	i	i	30	i
Nc1cc(C(F)(F)F)ccc1-n1cccc1	i	39	i	i	i	i
N#CCC1c2ccccc2CCN1C(=O)Nc1ccc(C(F)(F)F)cc1 (configuration not stated)	i	65	i	i	i	i
CC(C)CCn1c(-c2nonc2N)nc2ccccc21	i	i	i	i	33	i
CC(C)n1cnc2c(N(C)c3ccccc3)nc(N(CCN(C)C)Cc3ccccc3)nc21	i	34	i	i	i	i
Cc1ccc(S(=O)(=O)N2CCC(=O)N(CCOC(=O)Nc3cccc(Cl)c3)CC2)cc1	i	i	i	i	i	i
O=c1oc(-c2ccccc2Cl)nc2ccsc12	i	31	?	i	i	i
SMILES	D2 ag-1	D2 antagonist	Apoferritin bind	D2 ag-2	D2 PAM-1	D2 PAM-2
CN(C(=O)c1ccc(COc2ccccc2Br)o1)c1ccccc1	i	44	i	i	i	i
COc1cc(/C=N/Nc2cc(C)nc(NS(=O)(=O)c3ccc(C)cc3)n2)ccc1O	i	i	i	i	i	i
COc1cc(NC(=O)Cn2cnc(S(=O)(=O)N3CCOCC3)c2)cc(OC)c1OC	i	45.4	i	i	i	i
COc1ccccc1CN1CC(C(=O)NCCN(C)CCc2ccccc2)CCC1=O (configuration not stated)	i	i	i	46	i	i
OCCN1CCN(C(=S)NCCc2ccccc2)CC1	i	i	i	i	i	i
COc1ccc(-n2nnnc2SC(C)C(=O)NC2CCCC2)cc1 (configuration not stated)	i	i	nt	i	i	i
COCCCNc1nc2ccccc2nc1NS(=O)(=O)c1cccc(Cl)c1	i	i	i	i	i	i
c1ccc(Cc2ccc(OCCN3CCOCC3)cc2)cc1	i	i	?	i	i	i
NC(=O)COc1ccc(S(=O)(=O)N2CCCC2)cc1	i	nt	nt	nt	nt	i
CCOc1ccc(N(CC(=O)Nc2ccc(C)cc2)S(C)(=O)=O)cc1	i	nt	i	nt	nt	i
O=C(c1c(F)c(F)c(F)c(F)c1F)N1CCN(Cc2ccc3c(c2)OCO3)CC1	i	nt	nt	nt	nt	i
Cc1ccc(CN2CCN(C3CCN(C(=O)Nc4ccccc4C(F)(F)F)CC3)C(=O)C2=O)cc1	nt	nt	i	nt	i	nt
CS(=O)(=O)N1CCN(C(=O)COc2ccccc2)CC1	i	i	i	i	i	i
Cc1ccc(C)c(C(=O)N(Cc2nc(-c3ccc(Cl)cc3)no2)C(C)C)c1	i	40	i	i	i	i
CC1CC1C(=O)OCC(=O)Nc1cccc(Br)c1 (configuration not stated)	i	i	nt	i	i	i
N#Cc1c(F)cccc1N1CCOCC1	i	i	i	i	35	i
CCCOc1ccccc1-c1nc2c([nH]1)c(=O)[nH]c(=O)n2C	i	i	i	i	i	i
CCN(CC)CCCNC(=O)C(C)Sc1nc(-c2ccccc2)cc(C(F)(F)F)n1 (configuration not stated)	i	31	i	i	i	i
Cc1c(NC(=O)c2cccc(NC(=O)Cc3ccccc3Cl)c2)c(=O)n(-c2ccccc2)n1C	i	nt	nt	nt	nt	i
CCCSc1nnc(N2C(=O)C(O)=C(C(=O)c3ccco3)C2c2ccccc2F)s1 (configuration not stated)	i	i	?	i	i	i
COc1ccccc1C1CCN(Cc2c(C)[nH]c3ccccc23)CC1	i	56	i	i	i	i
Cc1ccc(Cn2c(CCNc3nc(-c4ccc(C)cc4)cs3)nc3cc(C(=O)NCCCO)ccc32)cc1	i	nt	nt	nt	nt	i
CC1(C(=O)OCC(=O)NC(=O)NCc2ccccc2)CC1(Cl)Cl (configuration not stated)	i	31	?	i	i	i
